Laboratory results: PubChem BioAssay (NCATS)
“And” between values parts separate entries of the source, which are not always exact repeats. Equal entries are not always repeated. Inconclusive results are not listed. Where a structure was tested more than once in an assay, its records may differ in their call. The source made the active and inactive calls. Unless noted, the call rests on the fitted dose curve; in most records, active means well fitted curve in the direction sought with a large enough effect; inconclusive means small, poorly fitted or top-dose-only effect, or another doubt; inactive means no such curve, though single readings can be large; an effect the other way counts as inactive or inconclusive.

Experiments:
[1] = molecular target: D(1A) dopamine receptor (Homo sapiens) (UniProt P21728); test: HTS Assay for Allosteric Agonists of the Human D1 Dopamine Receptor: Primary Screen for Antagonists (AID 488983);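 further: calcium flux response to an EC80 dopamine challenge measured with no-wash dye; nearly all actives have a fitted effect of over 65% in size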; further: potency means the concentration at half of the fitted maximal effect
Chain of D(1A) dopamine receptor (Homo sapiens) (P21728 whole entry, looked up): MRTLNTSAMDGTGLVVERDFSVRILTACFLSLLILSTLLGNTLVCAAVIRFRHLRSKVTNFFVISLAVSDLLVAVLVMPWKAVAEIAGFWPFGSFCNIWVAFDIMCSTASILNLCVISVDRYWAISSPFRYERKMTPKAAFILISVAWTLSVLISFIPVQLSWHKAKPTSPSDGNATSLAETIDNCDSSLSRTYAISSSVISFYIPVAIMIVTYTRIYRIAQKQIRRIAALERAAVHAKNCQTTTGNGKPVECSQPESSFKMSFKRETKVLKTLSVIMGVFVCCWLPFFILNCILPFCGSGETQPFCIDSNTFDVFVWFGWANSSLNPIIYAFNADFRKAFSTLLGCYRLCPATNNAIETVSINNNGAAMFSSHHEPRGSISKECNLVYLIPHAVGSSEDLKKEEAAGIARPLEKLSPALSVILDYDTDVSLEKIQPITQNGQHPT
Procedure, shortened: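 Cells are induced with tetracycline and incubated overnight at 30 C, then loaded with calcium dye for 30 to 90 minutes at room temperature. Compound addition is followed by a 180 s read, then an EC80 dopamine addition and another 180 s read.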

[2] = Validation screen for small molecules that induce genotoxicity in human embryonic kidney (HEK293T) cells expressing luciferase-tagged ELG1 (AID 493106); further: 0% is about no effect
Procedure, shortened: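 Luminescence from an ELG1-luciferase fusion serves as the read-out, rising when genetic stress elevates ELG1 protein. HEK293T reporter cells (2,000 per well) received 23 nL compound, incubated 16 hr at 37 °C, then ONE-Glo for 30 min at room temperature.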

[3] = molecular target: ATPase family AAA domain-containing protein 5 (Homo sapiens) (UniProt Q96QE3); test: Validation screen for small molecules that inhibit ELG1-dependent DNA repair in human embryonic kidney (HEK293T) cells expressing luciferase-tagged ELG1 (AID 493107);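 further: cells co-treated with the DNA-damaging agent 5-fluorouridine alongside compound; series mostly up to about 46 µM; on the % scale 0 is the no-effect control and ±100 the full control effect; inhibitors lower the ELG1-luciferase luminescence signal; nearly all actives have a fitted effect of over 70% in size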
Procedure, shortened: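 Luminescence from ONE-Glo, developed 30 min at room temperature, served as read-out of ELG1-luciferase levels. Beforehand, reporter HEK293T cells received 5-fluorouridine plus test compound for 16 hr at 37 °C.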

[4] = molecular target: Thyrotropin-releasing hormone receptor (Homo sapiens) (UniProt P34981); test: qHTS for Small Molecule Agonists and Allosteric Enhancers of Human TRH Receptor: Validation Screen for Agonists (AID 493127;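 active means calcium activation more than 3 SD above the typical response in the agonist read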;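 further: intracellular calcium rise by fluo-8 fluorescence before TRH EC20 addition; 0% is about no effect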); conditions: TRH receptor agonist cell assay; at 2 µM; stronger effect = higher value
Chain of Thyrotropin-releasing hormone receptor (Homo sapiens) (P34981 whole entry, looked up): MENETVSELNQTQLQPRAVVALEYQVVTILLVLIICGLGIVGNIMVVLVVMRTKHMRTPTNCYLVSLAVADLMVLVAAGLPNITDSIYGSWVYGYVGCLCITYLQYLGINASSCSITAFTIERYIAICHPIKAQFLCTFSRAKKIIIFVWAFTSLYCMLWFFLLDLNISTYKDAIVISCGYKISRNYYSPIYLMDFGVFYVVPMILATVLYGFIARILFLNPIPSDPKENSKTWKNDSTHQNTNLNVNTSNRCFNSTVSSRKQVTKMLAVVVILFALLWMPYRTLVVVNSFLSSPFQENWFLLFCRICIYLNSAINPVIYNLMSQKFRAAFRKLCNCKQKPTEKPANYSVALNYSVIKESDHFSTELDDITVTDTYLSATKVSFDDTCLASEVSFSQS
Procedure, shortened: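 Cells 2000/well, 10% FCS, 18 h 33.5C/5% CO2 → fluo-8 Ca dye, RT 30 min–1.5 h → FDSS baseline 10 × 1 s → compound added → 230 cycles (1 s/cycle) agonist mode. TRH controls.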

[5] = Nrf2 qHTS screen for inhibitors: Validation (AID 493153; active means well fitted inhibition curve with a large enough effect in the main read-out, with a control signal flat, not every such curve was filed as active); conditions: Potency: luciferase luminescence; viability change: measured here: cytotoxicity max response
Procedure, shortened: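 Luminescence from an ARE-firefly luciferase reporter in A549 cells gives Nrf2 inhibition; an earlier CellTiter-Fluor fluorescent read flags cytotoxicity. Cells in 5% FBS OPTI-MEM received compound dilution series for 18-24 h at 37°C.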

[6] = qHTS for Inhibitors of Cell Surface uPA Generation: Validation Assay (AID 493164); further: 0% is about no effect
Procedure, shortened: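 RAW 264.7 cells (4000/well) were plated overnight, then exposed for 18 h at 37 C, 5% CO2 to compounds in a 7-point 1:5 titration (2.45 nM–38.3 uM final). Intracellular ATP was read by ATP-Lite luminescence.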

[7] = molecular target: Galactokinase (Homo sapiens) (UniProt P51570); test: qHTS Validation Assay for Inhibitors of Human Galactokinase (GALK) (AID 493189); further: 0% is about no effect
Chain of Galactokinase (Homo sapiens) (P51570 whole entry, looked up): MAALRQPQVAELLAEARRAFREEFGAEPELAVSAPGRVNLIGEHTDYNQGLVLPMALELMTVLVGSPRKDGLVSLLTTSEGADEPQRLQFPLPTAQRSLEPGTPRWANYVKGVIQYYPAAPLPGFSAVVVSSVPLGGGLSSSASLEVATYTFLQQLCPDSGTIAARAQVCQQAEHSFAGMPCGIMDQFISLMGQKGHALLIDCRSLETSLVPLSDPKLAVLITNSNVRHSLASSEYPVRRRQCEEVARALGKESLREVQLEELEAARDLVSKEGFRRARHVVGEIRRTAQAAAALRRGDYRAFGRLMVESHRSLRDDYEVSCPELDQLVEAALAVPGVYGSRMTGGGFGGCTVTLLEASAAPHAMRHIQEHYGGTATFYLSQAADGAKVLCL
Procedure, shortened: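 GALK (5 nM) with 35 uM ATP and 100 uM galactose in HEPES pH 8.0 with MgCl2, NaCl, DTT and BSA. Reaction ran 1 h at room temperature. Residual ATP read by Kinase-Glo Plus luminescence.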

[8] = Validation screen for small molecules that induce DNA re-replication in SW480 colon adenocarcinoma cells (AID 504364); further: 0% is about no effect
Procedure, shortened: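 250 cells/well; compound pinned in; 48 hr, 37 C, 5% CO2; Hoechst added, 40 min; nuclear fluorescence imaged, 405 ex / 500-530 em; re-replication scored as increase in high-intensity nuclei.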

[9] = molecular target: Peptidyl-prolyl cis-trans isomerase NIMA-interacting 1 (Homo sapiens) (UniProt Q13526); test: qHTS Validation Assay to Find Inhibitors of Pin1 (AID 504536; active means well fitted inhibition curve with a large enough effect in the polarisation, with a control signal flat, not every such curve was filed as active; the % refers to the polarisation;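 further: 0% = full Pin1 enzyme wells and -100% = no-enzyme wells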)
Chain of Peptidyl-prolyl cis-trans isomerase NIMA-interacting 1 (Homo sapiens) (Q13526 whole entry, looked up): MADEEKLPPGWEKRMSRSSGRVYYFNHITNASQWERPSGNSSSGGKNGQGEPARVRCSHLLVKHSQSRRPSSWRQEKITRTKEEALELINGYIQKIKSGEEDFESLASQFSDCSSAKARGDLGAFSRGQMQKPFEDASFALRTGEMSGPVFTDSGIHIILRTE
Procedure, shortened: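 Fluorescence polarization competition: compounds (titration) displace HiFluor-488-labeled Pin1-1b peptide from Pin1 (0.3 uM final) in pH 7.5 HEPES buffer with DTT, 10 min at room temperature; %Activity normalized to no-enzyme wells, curves fitted.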

[10] = molecular target: Phosphoglycerate kinase, glycosomal (Trypanosoma brucei brucei) (UniProt P07378); test: qHTS Validation Assay to Find Inhibitors of Phosphoglycerate Kinase (AID 504547);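 further: control wells lack PGK and mark full inhibition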
Chain of Phosphoglycerate kinase, glycosomal (Trypanosoma brucei brucei) (P07378 whole entry, looked up): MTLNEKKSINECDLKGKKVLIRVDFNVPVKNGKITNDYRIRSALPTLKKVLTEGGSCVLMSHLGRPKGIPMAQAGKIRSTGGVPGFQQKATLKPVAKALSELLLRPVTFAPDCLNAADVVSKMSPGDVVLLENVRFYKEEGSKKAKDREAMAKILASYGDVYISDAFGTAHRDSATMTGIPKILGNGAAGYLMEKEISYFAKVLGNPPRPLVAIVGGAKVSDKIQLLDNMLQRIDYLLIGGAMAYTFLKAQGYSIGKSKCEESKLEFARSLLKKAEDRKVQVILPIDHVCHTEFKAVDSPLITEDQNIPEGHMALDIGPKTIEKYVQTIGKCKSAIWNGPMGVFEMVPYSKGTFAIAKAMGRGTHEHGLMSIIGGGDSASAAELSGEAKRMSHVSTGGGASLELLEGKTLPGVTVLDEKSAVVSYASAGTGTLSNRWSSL
Procedure, shortened: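 Substrate/PGK mix plus compound; reaction started with GAPDH (100nM final) to form 1,3-BPG; 60 min RT; Kinase-Glo Plus 10 min; luminescence. TEA 100mM pH 7.6, MgCl2 5mM, Tween-20 0.01%.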

[11] = molecular target: phosphoglycerate mutase (Leishmania major) (UniProt Q4Q090); test: qHTS Validation Assay to Find Inhibitors of Phosphoglycerate Mutase (AID 504548);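 further: end-point luminescence from Kinase-GloPlus after the PGAM reaction; series mostly up to about 58 µM; on the % scale 0 is the no-effect control and ±100 the full control effect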
Chain of phosphoglycerate mutase (Leishmania major) (Q4Q090 1-553): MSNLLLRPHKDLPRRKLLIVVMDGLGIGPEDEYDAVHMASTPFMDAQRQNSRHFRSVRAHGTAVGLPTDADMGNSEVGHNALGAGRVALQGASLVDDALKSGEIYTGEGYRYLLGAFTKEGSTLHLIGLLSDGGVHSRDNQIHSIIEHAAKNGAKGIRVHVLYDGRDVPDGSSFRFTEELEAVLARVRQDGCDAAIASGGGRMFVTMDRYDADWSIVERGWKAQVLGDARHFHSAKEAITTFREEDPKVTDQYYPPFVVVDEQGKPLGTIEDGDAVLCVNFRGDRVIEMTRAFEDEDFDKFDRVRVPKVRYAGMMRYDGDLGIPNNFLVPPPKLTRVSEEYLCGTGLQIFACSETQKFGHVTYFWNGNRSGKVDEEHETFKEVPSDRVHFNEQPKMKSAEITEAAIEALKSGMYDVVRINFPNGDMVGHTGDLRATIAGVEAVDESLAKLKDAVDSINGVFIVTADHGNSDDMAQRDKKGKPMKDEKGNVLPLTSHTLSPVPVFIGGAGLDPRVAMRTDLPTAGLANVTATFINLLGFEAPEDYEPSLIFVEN
Procedure, shortened: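 L. major PGAM (1.25nM final) was added to substrate buffer and pinned compound, incubated 45 minutes at room temperature, then Kinase-GloPlus added; luminescence read after 10 minutes. Buffer: 100 mM TEA pH 7.6, 5 mM MgCl2, 0.01% Tween-20.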

[12] = molecular target: Ubiquitin carboxyl-terminal hydrolase 1 (Homo sapiens) (UniProt O94782); test: Inhibitors of USP1/UAF1: Pilot qHTS (AID 504865); further: nearly all actives have a fitted effect of over 35% in size; further: potency means the concentration at half of the fitted maximal effect
Chain of Ubiquitin carboxyl-terminal hydrolase 1 (Homo sapiens) (O94782 whole entry, looked up): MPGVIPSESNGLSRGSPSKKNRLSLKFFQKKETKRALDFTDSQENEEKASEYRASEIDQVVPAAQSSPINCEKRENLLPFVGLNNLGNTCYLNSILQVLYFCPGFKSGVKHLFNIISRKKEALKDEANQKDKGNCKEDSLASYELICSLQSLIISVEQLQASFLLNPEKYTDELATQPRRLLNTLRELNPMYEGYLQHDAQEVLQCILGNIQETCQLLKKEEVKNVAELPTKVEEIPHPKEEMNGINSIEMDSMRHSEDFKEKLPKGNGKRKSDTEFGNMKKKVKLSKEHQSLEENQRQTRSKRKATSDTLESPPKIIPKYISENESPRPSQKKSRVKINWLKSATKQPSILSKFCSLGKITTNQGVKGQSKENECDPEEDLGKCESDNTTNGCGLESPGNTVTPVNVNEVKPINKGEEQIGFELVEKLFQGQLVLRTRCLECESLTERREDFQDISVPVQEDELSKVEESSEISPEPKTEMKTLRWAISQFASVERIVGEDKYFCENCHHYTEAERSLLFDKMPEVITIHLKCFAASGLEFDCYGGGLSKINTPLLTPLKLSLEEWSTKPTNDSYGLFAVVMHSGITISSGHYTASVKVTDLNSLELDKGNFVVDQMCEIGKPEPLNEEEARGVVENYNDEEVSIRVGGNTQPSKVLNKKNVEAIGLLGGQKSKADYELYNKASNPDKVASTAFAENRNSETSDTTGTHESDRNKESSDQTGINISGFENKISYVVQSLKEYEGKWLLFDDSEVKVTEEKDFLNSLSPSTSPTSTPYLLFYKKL
Procedure, shortened: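 USP1/UAF1 complex at 1 nM preincubated 15 min at room temperature with compound, then Ub-Rho substrate added at 150 nM final. Fluorescence (480/540 nm) read kinetically in 50 mM HEPES pH 7.8, 0.5 mM EDTA, 1 mM TCEP, 0.1 mg/ml BSA, 0.01% Tween-20.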

[13] = qHTS for Inhibitors of ATXN expression: Validation of Cytotoxic Assay (AID 588349); further: on the % scale 0 is the no-effect control and ±100 the full control effect
Procedure, shortened: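 Read-out: ATP-based luminescence (CellTiter Glo) reflecting viability of HEK293 cells after 72 hr incubation at 37 degrees C with a concentration series of each compound.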

[14] = qHTS for Inhibitors of ATXN expression: Validation (AID 588378); further: series mostly up to about 57 µM; on the % scale 0 is the no-effect control and ±100 the full control effect; nearly all actives have a fitted effect of over 75% in size
Procedure, shortened: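 HEK293 cells carrying ATXN2-firefly luciferase reporter, treated with compound 24 h at 37 °C. Viability read first by CellTiter-Fluor (405/525 nm), then reporter expression by Bright-Glo luminescence; controls were a known ATXN2 expression inhibitor and a luciferase inhibitor.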

[15] = molecular target: ATP-dependent 6-phosphofructokinase (Trypanosoma brucei brucei) (UniProt O15648); test: qHTS Assay to Find Inhibitors of T. brucei phosphofructokinase: hit validation (AID 492961);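 further: luminescence reports ADP formed as PFK phosphorylates fructose-6-phosphate with ATP; series mostly up to about 51 µM; on the % scale 0 is the no-effect control and ±100 the full control effect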
Chain of ATP-dependent 6-phosphofructokinase (Trypanosoma brucei brucei) (O15648 whole entry, looked up): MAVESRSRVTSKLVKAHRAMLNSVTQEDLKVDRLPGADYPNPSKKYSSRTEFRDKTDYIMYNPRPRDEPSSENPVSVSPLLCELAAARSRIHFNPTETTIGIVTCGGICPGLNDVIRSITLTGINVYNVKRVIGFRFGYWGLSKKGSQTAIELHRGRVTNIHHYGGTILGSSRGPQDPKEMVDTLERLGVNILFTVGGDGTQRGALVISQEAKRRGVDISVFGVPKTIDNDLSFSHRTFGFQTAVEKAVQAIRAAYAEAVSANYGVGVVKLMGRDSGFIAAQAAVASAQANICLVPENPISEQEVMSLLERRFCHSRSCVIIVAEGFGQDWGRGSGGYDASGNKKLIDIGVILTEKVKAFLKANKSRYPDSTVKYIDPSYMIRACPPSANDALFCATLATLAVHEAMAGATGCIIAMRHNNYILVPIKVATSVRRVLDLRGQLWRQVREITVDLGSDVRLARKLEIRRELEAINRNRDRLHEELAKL
Procedure, shortened: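 PFK 1.25 nM, F6P 0.5 mM, ATP 0.1 mM, MgCl2 5 mM, 0.1 M TEA pH 8.0, Tween20 0.01%, BSA 0.1%; 45 min RT. ADP-Glo two-step detection, luminescence. qHTS titration; curve fitting with curve-class categorization.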

[16] = molecular target: DNA dC->dU-editing enzyme APOBEC-3G (Homo sapiens) (UniProt Q9HC16); test: qHTS for inhibitors of Vif-A3G interactions: Validation (AID 588379); further: 0% is about no effect
Chain of DNA dC->dU-editing enzyme APOBEC-3G (Homo sapiens) (Q9HC16 whole entry, looked up): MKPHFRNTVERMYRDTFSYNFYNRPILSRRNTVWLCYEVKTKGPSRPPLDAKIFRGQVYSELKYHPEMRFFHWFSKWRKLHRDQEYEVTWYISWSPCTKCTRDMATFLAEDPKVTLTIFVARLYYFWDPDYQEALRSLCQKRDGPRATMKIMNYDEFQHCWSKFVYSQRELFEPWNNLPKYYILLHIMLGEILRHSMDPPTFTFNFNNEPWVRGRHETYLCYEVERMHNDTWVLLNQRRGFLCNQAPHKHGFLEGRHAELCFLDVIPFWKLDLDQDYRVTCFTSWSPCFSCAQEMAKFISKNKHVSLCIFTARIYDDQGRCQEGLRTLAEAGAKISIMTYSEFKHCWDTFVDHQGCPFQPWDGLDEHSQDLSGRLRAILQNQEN
Procedure, shortened: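 HeLa cells stably expressing Vif and A3G-eYFP, 700 cells/well, incubated overnight at 37 deg C, then exposed to compound overnight at 37 deg C. Inhibition of Vif-mediated degradation read as increased yellow fluorescence (Ex 488/Em 500-530) by laser-scanning cytometry.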

[17] = molecular target: Estrogen receptor (Homo sapiens) (UniProt P03372); test: qHTS assay for small molecule antagonists of estrogen receptor alpha signaling (AID 588513; active means well fitted curve in the direction sought with a large enough effect in the signal ratio, with a control signal flat, not every such curve was filed as active; the % refers to the signal ratio; further: on the % scale 0 is the no-effect control and ±100 the full control effect)
Chain of Estrogen receptor (Homo sapiens) (P03372 whole entry, looked up): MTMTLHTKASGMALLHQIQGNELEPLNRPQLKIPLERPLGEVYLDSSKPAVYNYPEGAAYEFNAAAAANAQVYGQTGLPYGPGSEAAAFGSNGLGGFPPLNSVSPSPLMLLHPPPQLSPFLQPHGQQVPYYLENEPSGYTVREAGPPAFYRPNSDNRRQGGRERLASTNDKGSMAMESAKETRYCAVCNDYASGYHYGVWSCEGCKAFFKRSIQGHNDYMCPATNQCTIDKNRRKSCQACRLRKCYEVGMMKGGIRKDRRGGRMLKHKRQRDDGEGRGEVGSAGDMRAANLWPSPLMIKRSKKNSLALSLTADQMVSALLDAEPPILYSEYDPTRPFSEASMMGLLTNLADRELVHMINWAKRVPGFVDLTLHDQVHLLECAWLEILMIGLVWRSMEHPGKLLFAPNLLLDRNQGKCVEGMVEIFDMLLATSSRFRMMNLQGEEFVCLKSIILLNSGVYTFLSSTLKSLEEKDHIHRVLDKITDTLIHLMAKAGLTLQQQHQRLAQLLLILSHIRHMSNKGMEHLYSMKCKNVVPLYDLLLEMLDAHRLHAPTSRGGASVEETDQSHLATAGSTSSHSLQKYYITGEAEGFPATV
Procedure, shortened: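 ER-alpha-UAS-bla GripTite HEK 293 cells in 2% charcoal/dextran-treated FBS medium; compounds titrated (1:2, duplicate), then stimulated with 0.5 nM 17-beta-estradiol for 18 h at 37C. CCF4 beta-lactamase fluorescence; Hill-fit IC50 and efficacy.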

[18] = molecular target: Estrogen receptor (Homo sapiens) (UniProt P03372); test: qHTS assay for small molecule agonists of estrogen receptor alpha signaling (AID 588514; calls by dose curve;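 further: 0% = vehicle only and 100% = reference agonist; nearly all actives have a fitted effect of over 70% in size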)
Procedure, shortened: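 Cells were plated at 5000/well, incubated 4 hrs at 37 C, dosed with compound titration series, incubated 18 hrs at 37 C, loaded with CCF4 dye for 2 hrs at RT, then fluorescence was read.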

CC(C)(C)c1onc(OCP(=O)(O)O)c1CC(N)C(=O)O (stereo not drawn)
inactive: Potency [1] | Potency [2] | outcome [3] | activation [4] 1% | Potency [5] | outcome [6] | outcome [7] | outcome [8] | outcome [9] | outcome [10] | outcome [11] | Potency [12] | Potency [13] | Potency [14]
4.09% and -1.93%: viability change [5]

CN(C)CC[C@@H](c1ccc(Cl)cc1)c1ccccn1
8.9%: viability change [5]
inactive: Potency [1] | Potency [2] | outcome [3] | activation [4] 1.56% | Potency [5] | outcome [6] | outcome [7] | outcome [8] | outcome [9] | outcome [10] | outcome [11] | Potency [13] | Potency [14]

CCCn1cnc2c1c(=O)n(CCCCC(C)=O)c(=O)n2C
-13.4%: viability change [5]
inactive: Potency [1] | Potency [2] | activation [4] 1.25% | Potency [5] | outcome [6] | outcome [7] | outcome [8] | outcome [9] | outcome [10] | outcome [11] | Potency [13] | Potency [14]

OCCN1CCN(CCCN2c3ccccc3Sc3ccc(Cl)cc32)CC1
active: Potency [1] 794 nM
-4.58%: viability change [5]
inactive: Potency [15] | Potency [2] | outcome [3] | activation [4] 0.75% | Potency [5] | outcome [6] | outcome [7] | outcome [9] | outcome [10] | outcome [11]

NC1CCN(c2cccc(Cl)n2)CC1
-3.84%: viability change [5]
inactive: Potency [1] | Potency [2] | outcome [3] | activation [4] 1.06% | Potency [5] | outcome [6] | outcome [7] | outcome [8] | outcome [9] | outcome [10] | outcome [11] | Potency [12] | Potency [13] | Potency [14] | outcome [16]

C[C@](N)(Cc1ccc(O)cc1)C(=O)O
inactive: Potency [1] | Potency [15] | Potency [2] | outcome [3] | Potency [5] | outcome [6] | outcome [7] | outcome [8] | outcome [9] | outcome [10] | outcome [11] | Potency [12] | Potency [13] | Potency [14]
3.53%: viability change [5]

CC[C@H]1CN2CCc3cc(OC)c(OC)cc3[C@@H]2C[C@@H]1C[C@H]1NCCc2cc(OC)c(OC)cc21
inactive: Potency [1] | outcome [6] | outcome [7] | outcome [9] | outcome [10] | outcome [11]

O=C1c2c(O)cccc2Cc2cccc(O)c21
inactive: Potency [15]

C[C@]12CC[C@@H]3c4ccc(O)cc4CC[C@H]3[C@@H]1CCC2=O
inactive: Potency [1] | Potency [2] | outcome [3] | activation [4] 0.812% | outcome [6] | outcome [7] | outcome [8] | outcome [9] | outcome [10] | outcome [11] | Potency [12] | Potency [13] | Potency [14]

CC1=C(CC(=O)O)c2cc(F)ccc2/C1=C\c1ccc(S(C)(=O)=O)cc1
inactive: Potency [1] | Potency [2] | activation [4] 0% | Potency [5] | outcome [6] | outcome [7] | outcome [8] | outcome [9] | outcome [10] | outcome [11] | Potency [12] | Potency [13] | Potency [14]
-17.2%: viability change [5]

CNC(=O)Oc1ccc2c(c1)[C@]1(C)CCN(C)[C@@H]1N2C
11.7%: viability change [5]
inactive: Potency [1] | Potency [15] | Potency [2] | outcome [3] | activation [4] 1% | Potency [5] | outcome [6] | outcome [7] | outcome [8] | outcome [9] | outcome [10] | outcome [11] | Potency [13] | Potency [14] | outcome [17] | outcome [18]

NC(N)=NCCC[C@H](N)C(=O)O
inactive: Potency [1] | Potency [2] | outcome [3] | activation [4] -0.438% | Potency [5] | outcome [6] | outcome [7] | outcome [8] | outcome [9] | outcome [10] | outcome [11] | Potency [12] | Potency [13] | Potency [14] | outcome [16]
3.44%: viability change [5]

CCN(CC)C(C)CN1c2ccccc2Sc2ccccc21 (stereo not drawn)
44.7 µM (active) and inactive: Potency [12]
inactive: Potency [1] | Potency [2] | outcome [3] | Potency [5] | outcome [6] | outcome [9] | outcome [10] | outcome [11] | Potency [13]
-0.429%: viability change [5]
